NS1 function inh = influenza NS1 inhibition. Potency, µM (top dose mostly 46.1 µM), for the others: top-dose activity, positive = more growth. 0.4% of 270,000 active; calls by dose curve; further: potency means the concentration at half of the fitted maximal effect; actives are rising curves; nearly all actives have a fitted effect of over 50% in size
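S. cerevisiae expressing influenza A NS1, grown in glucose, washed, then diluted 1:100 into pH 6.0 -URA galactose medium with 23 nl compound. Growth recovery read as OD600; NS1-free strain serves as control.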
Cycloheximide cs = counter-screen for Shiga toxin inhibitors: cycloheximide protein synthesis inhibition | 12% of 300,000 active | cell reporter, cycloheximide protein synthesis inhibition counterscreen | max response, %; in the data active means max response mostly above about 13%, no sharp cut-off; inactive means mostly below about 14%; further: read at 38.3 µM for the half of the compounds with a filed dose; 0% is about no effect
Pf growth 96h = P. falciparum growth inhibition at 96 hours | P. falciparum luciferase reporter growth, 96 h | Potency, µM (doses to about 28.7 µM), without a hit: top-dose activity change, negative = inhibition, most hits filed as inhibitors | 6.9% of 320,000 active; further: potency means the concentration at half of the fitted maximal effect; on the % scale 0 is the no-effect control and ±100 the full control effect
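Luminescence readout: decreased luciferase signal marks inhibited growth of reporter-expressing P. falciparum in infected red cells (2% hematocrit, 0.05% parasitemia final), exposed to compound two generations (96 h, 37 C, 5% CO2).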
Giardia FBPA inh = inhibitors of Giardia lamblia fructose-1,6-bisphosphate aldolase; purified Giardia FBPA; Potency, µM (titrated, usually from 59.6 µM), for the others: top-dose activity, negative = inhibition, most hits filed as inhibitors; 0.71% of 290,000 active; AID 2451; further: potency means the concentration at half of the fitted maximal effect; on the % scale 0 is the no-effect control and ±100 the full control effect; nearly all actives have a fitted effect of over 55% in size
Target sequence (A8B2U2 whole entry, looked up): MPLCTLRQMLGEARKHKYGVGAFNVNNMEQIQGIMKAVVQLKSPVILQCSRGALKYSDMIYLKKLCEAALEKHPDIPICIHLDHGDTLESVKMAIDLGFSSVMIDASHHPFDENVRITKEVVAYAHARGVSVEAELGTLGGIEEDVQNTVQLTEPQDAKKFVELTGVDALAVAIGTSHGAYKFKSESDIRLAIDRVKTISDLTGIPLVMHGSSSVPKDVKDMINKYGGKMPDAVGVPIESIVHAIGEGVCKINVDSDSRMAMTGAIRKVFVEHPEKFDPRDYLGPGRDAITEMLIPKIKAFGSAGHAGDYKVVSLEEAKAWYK
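40 nM FBPA preincubated 10 min at RT with compound (up to 57.5 uM final), then substrate plus GAPDH/TPI/NAD/arsenate coupling and diaphorase/resazurin added. Fluorescence read after 20 min at RT, 525/598 nm.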
Shiga toxin inh = Shiga toxin inhibition | Vero cells, Shiga toxin protein synthesis inhibition reporter | inhibition, % at 38.7 µM | 9.2% of 290,000 active | AID 2315; in the data active means inhibition mostly above about 28%, no sharp cut-off; inactive means mostly below about 43%; further: 0% is about no effect
Pf growth 48h = P. falciparum growth inhibition at 48 hours (one generation); P. falciparum luciferase growth in erythrocytes, 48 h; Potency, µM (titrated, usually from 28.7 µM), for the others: at the highest dose activity change, negative = inhibition, actives largely listed as inhibitors; 5.9% of 310,000 active; further: potency means the concentration at half of the fitted maximal effect; on the % scale 0 is the no-effect control and ±100 the full control effect
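Luminescence readout; reporter = integrated firefly luciferase in P. falciparum. RBC culture at 2% hematocrit, 0.1% parasitemia final, 37 C/5% CO2; decreased signal taken as growth inhibition.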
The depositor's hits bear a star; ? = inconclusive; · = no result given; + = active, no number; [ ] = another dose, or the depositor's remark. This is a sample that favours compounds with a hit; in the whole collection about 21% have one here. Unless noted, the call rests on the fitted dose curve; in most records, active means well fitted curve in the direction sought with a large enough effect; inconclusive means small, poorly fitted or top-dose-only effect, or another doubt; inactive means no such curve, though single readings can be large; an effect the other way counts as inactive or inconclusive.

SMILES | NS1 function inh | Cycloheximide cs | Pf growth 96h | Giardia FBPA inh | Shiga toxin inh | Pf growth 48h
COC(=O)[C@@H](NC(=O)O[C@@H]1C(=O)c2cc(Br)ccc2O[C@H]1c1ccc2c(c1)OCO2)C(C)C | · | · | · | -1.6% | · | ·
O=C(/C=C/c1ccc([N+](=O)[O-])cc1)/C=C/c1ccco1 | 2.9% | 37.5* | -10.9% | -6.1% | 73.1* | ?
CCCOc1cc(CN2CCCCC2)cc(C(C)=O)c1 | 9.3% | -2.8 | 9.28µM* | -8.3% | 16.6 | 8.1%
Cc1ccc(OCCNC(=O)/C=C/c2ccccc2)cc1C | -14.2% | 0.8 | 14.6% | 6.8% | 28.4 | -11.6%
COc1ccc(NC(=O)CN(C)C(=O)CCCN2C(=O)c3cccc4cccc(c34)C2=O)cc1 | · | · | 1.4% | · | · | -12.6%
Nc1ccc2nc(-c3ccccn3)[nH]c2c1 | 6.8% | 28.6* | ? | -17.1% | 53.3* | ?
CCNC(=S)N1CCCC(C(N)=O)C1 (stereo unspecified) | · | 3.4 | 13.6% | 0.6% | 1.2 | 11.9%
Cc1cc(NC(=O)c2ccc([N+](=O)[O-])cc2Cl)no1 | 2.6% | 42.5* | 28.9% | -5.9% | 69.6* | 101.1%
Cn1c(/C=N/NC(=O)c2ccccc2)nc2ccccc21 | -15.0% | 30.6* | ? | -13.9% | 75.3* | ?
CCCCOc1cccc(-c2nnc(N)s2)c1 | -19.7% | 24.9* | -15.7% | 15.4% | 17.2 | -20.3%
Cc1cccn2c(=O)nc(SCC(=O)NCc3ccccc3)nc12 | · | · | -8.7% | · | · | 2.5%
CCOP(=O)(Oc1ccccc1)c1c([N+](=O)[O-])cc(C(F)(F)F)cc1[N+](=O)[O-] (stereo unspecified) | -1.1% | -3.1 | 2.5% | -4.1% | -14.6 | 0.2%
CC(=O)Oc1ccc(C(=O)Nc2ccc(S(=O)(=O)NCC3CCCO3)cc2)cc1 (stereo unspecified) | 1.3% | -1.9 | 3.9% | 7.4% | -5.8 | ?
O=C(/C=C/c1cccc(Oc2ccccc2)c1)N1CCOCC1 | -0.3% | 33.8* | 354.5% | 9.5% | 86.3* | 76.0%
CC(C)(C)NC(=O)c1cccc(NC(=O)Cc2cccs2)c1 | -3.2% | 2.5 | 30.1% | 2.3% | -1.8 | 10.3%
O=C(Cc1ccc(S(=O)(=O)N2CCOCC2)s1)N1CCN(S(=O)(=O)c2cccc(Cl)c2)CC1 | · | · | ? | · | · | 11.7µM*
CCCc1cc(NCC2CCCO2)n2c(nc3ccccc32)c1C#N (stereo unspecified) | -12.8% | -1.8 | · | -3.9% | -18.8 | 5.22µM*
CC(C)Nc1nc(NC(C)(C)C)nc(Oc2ccc(=O)n(-c3ccccc3)n2)n1 | ? | -2.8 | · | · | -24.8 | ?
Cc1ccc(S(=O)(=O)c2cc3c(=O)n4ccccc4nc3n(C3CCCCC3)c2=N)cc1 | 11.2% | 6.1 | ? | · | -19.4 | 9.7%
Nc1cccc(-c2nc3ccc(C(=O)c4ccccc4)cc3[nH]2)c1 | -1.4% | 33.4* | -5.0% | -2.3% | 61.4* | 94.0%
O=C(OCC(=O)N1CCOCC1)c1ccccc1Br | 1.3% | 38.6* | 32.4% | 10.1% | 46.9* | 67.6%
Cc1ccc(-c2csc3ncnc(SCC(N)=O)c23)cc1 | -8.5% | 6.4 | 66.6% | 0.9% | 22.0 | -2.7%
CCCOc1ccc(-c2nnn(CC(=O)OCC)n2)cc1 | -69.8% | 20.2* | 1.7% | 3.3% | 44.1 | 40.0%
CC(C)[C@@H](C(=O)NCc1ccco1)N1C(=O)N2CCc3c([nH]c4ccccc34)[C@@]2(C)C1=O | 23.8% | -1.5 | ? | -9.5% | -0.7 | ?
O=c1sc(/C=N/Nc2ccccc2)c(Cl)n1Cc1ccccc1 | 5.4% | 33.1* | ? | 2.9% | + | ?
SMILES | NS1 function inh | Cycloheximide cs | Pf growth 96h | Giardia FBPA inh | Shiga toxin inh | Pf growth 48h
O=C1CN(C(=O)COc2ccc(Br)cc2F)c2ccccc2N1 | 1.3% | 0.4 | 8.28µM* | -9.2% | 2.7 | 5.86µM*
O=c1c2[nH]cnc2n(-c2cccc(F)c2)c(=O)n1Cc1ccccc1 | 0.2% | 5.6 | -4.3% | ? | -15.9 | 32.6%
CN(C)CCNC(=S)Nc1ccc(Cl)cc1Cl | 5.7% | 23.0* | 20.5% | 5.7% | 30.4 | 23.2%
CN1CCN(C(=S)NC(=O)c2ccccc2Br)CC1 | 2.3% | -0.9 | 1.85µM* | ? | -5.4 | -8.1%
CC(=Nc1ccc(C)c(C)c1)C1=C(O)CCC1=O | -2.0% | 61.4* | 12.9% | -0.3% | 140.3* | ·
CCOc1ccc(S(=O)(=O)N2CCCCC2)cc1NC(=O)CCNC(=O)c1ccco1 | · | · | ? | · | · | 3.29µM*
CCC(C)N(C(=O)CSc1nc(C)nc2ccccc12)C1CCS(=O)(=O)C1 (stereo unspecified) | · | · | 14.7µM* | · | · | ?
COc1cccc(C(C(=O)NC(C)(C)C)N(C(=O)CCC(=O)Nc2cc(C)on2)C(C)C)c1OC (stereo unspecified) | -6.7% | -0.7 | ? | -0.5% | -3.6 | 11.7µM*
COC(=O)CCCC1=CC2=C(c3ccccc3)C(=O)C(C)(OC(=O)C3CCCC3)C(=O)C2=CN1C1CCCCC1 (stereo unspecified) | 12.7% | -0.7 | ? | ? | 22.2 | 10.4µM*
O=C(c1cc(-c2cccs2)on1)N1CCc2ccccc2C1 | -36.1% | 18.3 | 2.4% | -11.5% | 47.0* | ?
c1ccc(CCn2nnnc2C(c2cccnc2)N2CCN(c3ccccc3)CC2)cc1 (stereo unspecified) | -57.4% | -3.7 | 4.0% | 23.2% | -2.9 | ?
CCOc1ccc(Nc2ncnc(N)n2)cc1 | -8.7% | 17.8 | · | -11.4% | 45.0* | 43.2%
O=C(NC1=NCCS1)c1csc2ccccc12 | -160.6% | 39.3* | 0.0% | -1.2% | 58.8* | 257.2%
C#CCOCCOCCOCCNc1nc(N2CCN(C(=O)CCCCCCCCCCNC(=O)[C@@H](CCSC)n3cc(CCO)nn3)CC2)nc(N2CCN(C(=O)CCCCCCCCCCNC(=O)[C@H](CCCN=C(N)N)n3cc(C[C@@H](C)CC)nn3)CC2)n1 | · | · | 1.17µM* | · | · | 3.29µM*
CC1(C)Cc2ccccc2-c2nnc(-c3cccnc3)n21 | -2.3% | -5.0 | · | 0.1% | -19.3 | 2.33µM*
CCN1C(=O)CCC(C(=O)O)C1c1ccc(OC)cc1 (stereo unspecified) | -2.0% | 0.7 | 20.0% | 2.2% | 9.0 | 21.1%
O=C1NC(Cc2ccccc2)c2nc3ccccc3c(=O)n2-c2ccc(Cl)cc21 (stereo unspecified) | · | · | 49.0% | · | · | -8.5%
CC(=O)c1c(C(C)=O)c(C)n(-c2nc(-c3cccs3)c(C)s2)c1C | -17.5% | -1.4 | · | 5.1% | 15.0 | ?
COC(=O)Cn1c(C(=O)N(C)C)cc2c1C[C@H]1CN(C(=O)c3ccccc3)[C@@](Cc3ccc(OC)cc3)(C(=O)OC)[C@@H]21 | · | · | · | 4.1% | · | ·
Cc1ccc(S(N)(=O)=O)cc1NC(=O)c1ccc2c3c(cccc13)CC2 | 18.8% | 4.7 | ? | -12.5% | -7.5 | -15.2%
Cc1ccnn1CC(=O)N/N=C/c1ccc2c(c1)OCO2 | 9.7% | 17.9* | 13.7% | 3.0% | 37.3 | 13.0%
COCCN(C(=O)Cc1cccs1)c1nnc(-c2ccncc2)s1 | -16.5% | 5.9 | ? | 1.4% | 21.7 | -9.4%
CCCCn1c(SCC(=O)NC2CCCC2)nnc1-c1ccco1 | 0.5% | -7.0 | 6.0% | 1.5% | -2.9 | -14.5%
COc1ccccc1NC(=O)c1sc2nc(C)c(C(=O)Nc3ccc(C)cc3C)c(-c3ccco3)c2c1N | · | 0.6 | · | · | 14.1 | ·
COc1ccc(COC(=O)N/N=C2/C[C@@H](O)[C@@H](O)[C@@H]3[C@H]4C(=O)N(c5ccc(F)cc5F)C(=O)[C@@H]4CC[C@@H]23)cc1 | · | · | · | 0.2%[12.9 µM] | · | ·

Source: PubChem
